# Results filed as inconclusive are left out. Values without a mark were called inactive.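 The calls were made as follows: active = compounds that lower cell viability with a fitted half-maximal potency within a set limit tied to top dose; inconclusive = flat fitted activity from -70 to -30, or unreliable fit; inactive = flat near zero, opposite effect, or weaker potency.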
# Test: cytotoxicity in CCRF-CEM lymphoblastic leukemia cells – cell-based, CellTiter-Glo ATP luminescence, 8/24/48 h, dry powder, HRAS target identification, dose response (AID 720607)
# Settings: CCRF-CEM viability, 8-48 h, at 35 µM (top of the series)
smiles,measurement,value
Cc1onc(C(=O)N2CCN(C(c3ccncc3)c3ccncc3)CC2)c1[N+](=O)[O-],"activity change, negative = cytotoxicity",-4.38%

# Reference: PubChem BioAssay AID720607 (Broad Institute, 2013)
